Values joined by “and” are separate entries in the source; they are usually repeats but may differ in a detail not shown here. Equal values may be shown once. Records with an inconclusive call do not appear. Entries that show only a call come without a potency. Where a structure was tested more than once in an assay, its records may differ in their call. Active and inactive are the calls of the source. Unless noted, calls follow the shape of the full dose curve.
How the values were obtained:
[1] = Nuclear factor erythroid 2-related factor 2/antioxidant responsive element (Nrf2/ARE) small molecule agonists: qHTS cell viability counter screen in human keratinocytes (AID 1919968; active = well fitted curve in the direction sought with a large enough effect in the repeat runs; an effect the other way counts as inactive or inconclusive; also: nearly all actives have a fitted effect of over 55% in size)
How it was run: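 Stably transfected HaCaT (KeratinoSens), 1,500/well. Test agents in DMSO were applied for 23 h, 37 C/5% CO2. CellTiter-Fluor was incubated 1 h before the fluorescence read.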

[2] = Nuclear factor erythroid 2-related factor 2/antioxidant responsive element (Nrf2/ARE) small molecule agonists: luciferase reporter gene qHTS assay in human keratinocytes (AID 1919969); also: nearly all actives have a fitted effect of over 35% in size; also: potency is read from the fitted curve at half-maximal effect
[3] = G protein-coupled receptor (GPCR) small molecule agonists, calcium flux assay: HEK293 wild type cell line counter screen (AID 1920065)
How it was run: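 Following 18 h incubation at 37 C/5% CO2, plates got calcium dye for 1 h; compounds, ATP or DMSO were then pinned in and fluorescence followed kinetically (480/540 nm).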

[4] = p53 small molecule agonists, cell-based qHTS assay with human liver microsomes (AID 1963577);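 also: p53 response element beta-lactamase reporter cells with liver microsomes plus NADPH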
How it was run: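 With metabolic activation: human liver microsomes (0.5 mg/mL final) plus NADPH (0.5 mg/mL final) added alongside compounds to p53RE-bla cells; 16 h 37 C exposure; beta-lactamase read by LiveBLAzer fluorescence.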

[5] = p53 small molecule agonists, cell-based qHTS assay with rat liver microsomes (AID 1963578)
How it was run: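 Metabolic activation by rat liver microsomes and NADPH, each 0.5 mg/mL final, added right after compounds to p53RE-bla reporter cells (4,000/well, plated 5 h earlier). 16 h at 37 C, then LiveBLAzer substrate for 2 h at room temperature in the dark; fluorescence read-out.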

[6] = p53 small molecule agonists, cell-based qHTS assay with human liver microsomes: qHTS cell viability counter screen (AID 1963579); also: nearly all actives have a fitted effect of over 45% in size; also: potency is read from the fitted curve at half-maximal effect
How it was run: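 Metabolic activation used human liver microsomes and NADPH, both 0.5 mg/mL final, over 16 hours at 37 C on p53RE-bla cells (4,000/well). Cytotoxicity measured by CellTiter-Glo luminescence, 30 min at room temperature.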

[7] = p53 small molecule agonists, cell-based qHTS assay with rat liver microsomes: qHTS cell viability counter screen (AID 1963580); also: nearly all actives have a fitted effect of over 45% in size; also: potency is read from the fitted curve at half-maximal effect
How it was run: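 Luminescent ATP readout (CellTiter-Glo, 30 min at room temperature) reports viability of p53RE-bla HCT-116 cells after 16 h at 37 C with test compounds under metabolic activation by rat liver microsomes and NADPH at 0.5 mg/mL final each.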

[8] = p53 small molecule agonists, cell-based qHTS assay: qHTS cell viability counter screen (AID 1963581); also: nearly all actives have a fitted effect of over 45% in size
How it was run: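 qHTS counter screen: 16 h compound exposure at 37 C of p53RE-bla HCT-116 cells (4,000 per well, seeded 5 h prior), cell viability by ATP luminescence.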

[9] = p53 small molecule agonists, cell-based qHTS assay (AID 1963582; active = well fitted activation curve with a large enough effect in the signal ratio in the repeat runs, not every such curve was filed as active; the % refers to the signal ratio; also: potency is read from the fitted curve at half-maximal effect)
How it was run: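 Measured: fluorescence from cleaved LiveBLAzer substrate. System: p53RE-bla cells, 16 h compound treatment at 37 C, 2 h substrate step at room temperature.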

[10] = molecular target: 5-hydroxytryptamine receptor 2A (Homo sapiens) (UniProt P28223); assay: 5-hydroxytryptamine receptor 2A (HTR2A) small molecule antagonists, cell-based qHTS assay (AID 1963586); also: nearly all actives have a fitted effect of over 45% in size
Chain of 5-hydroxytryptamine receptor 2A (Homo sapiens) (P28223 whole entry, looked up): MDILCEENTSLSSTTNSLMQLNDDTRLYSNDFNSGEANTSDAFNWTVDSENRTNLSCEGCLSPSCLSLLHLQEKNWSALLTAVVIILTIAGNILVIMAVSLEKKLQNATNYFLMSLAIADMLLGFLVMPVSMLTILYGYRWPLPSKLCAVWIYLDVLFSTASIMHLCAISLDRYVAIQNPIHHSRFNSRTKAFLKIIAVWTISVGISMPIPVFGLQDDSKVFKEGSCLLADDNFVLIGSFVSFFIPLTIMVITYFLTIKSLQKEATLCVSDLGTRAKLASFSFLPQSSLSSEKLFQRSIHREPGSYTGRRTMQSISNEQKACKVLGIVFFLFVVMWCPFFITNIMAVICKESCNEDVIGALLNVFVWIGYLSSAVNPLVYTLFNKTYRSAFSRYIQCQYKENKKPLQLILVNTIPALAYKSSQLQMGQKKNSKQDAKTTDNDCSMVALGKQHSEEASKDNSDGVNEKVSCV
How it was run: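 CHO cells stably expressing human HTR2A were plated for 18 h at 37 C, then loaded with calcium dye for 1 h. Compounds were preincubated 5 min at room temperature before DOI (4 nM solution) was added. Kinetic fluorescence was read for 3 min.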

[11] = molecular target: 5-hydroxytryptamine receptor 2A (Homo sapiens) (UniProt P28223); assay: 5-hydroxytryptamine receptor 2A (HTR2A) small molecule agonists, cell-based qHTS assay (AID 1963587); also: nearly all actives have a fitted effect of over 30% in size; also: potency is read from the fitted curve at half-maximal effect
How it was run: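 HTR2A-CHO cells, plated 18 h at 37 C/5% CO2, dye-loaded 1 h at 37 C; compounds in DMSO added by pin tool (agonist mode). Intracellular calcium flux read as kinetic fluorescence on FDSS over 2 min at 1 s intervals.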

[12] = molecular target: Muscarinic acetylcholine receptor M1 (Homo sapiens) (UniProt P11229); assay: Cholinergic receptor muscarinic 1 (CHRM1) small molecule antagonists, cell-based qHTS assay (AID 1963588); also: nearly all actives have a fitted effect of over 40% in size
Chain of Muscarinic acetylcholine receptor M1 (Homo sapiens) (P11229 whole entry, looked up): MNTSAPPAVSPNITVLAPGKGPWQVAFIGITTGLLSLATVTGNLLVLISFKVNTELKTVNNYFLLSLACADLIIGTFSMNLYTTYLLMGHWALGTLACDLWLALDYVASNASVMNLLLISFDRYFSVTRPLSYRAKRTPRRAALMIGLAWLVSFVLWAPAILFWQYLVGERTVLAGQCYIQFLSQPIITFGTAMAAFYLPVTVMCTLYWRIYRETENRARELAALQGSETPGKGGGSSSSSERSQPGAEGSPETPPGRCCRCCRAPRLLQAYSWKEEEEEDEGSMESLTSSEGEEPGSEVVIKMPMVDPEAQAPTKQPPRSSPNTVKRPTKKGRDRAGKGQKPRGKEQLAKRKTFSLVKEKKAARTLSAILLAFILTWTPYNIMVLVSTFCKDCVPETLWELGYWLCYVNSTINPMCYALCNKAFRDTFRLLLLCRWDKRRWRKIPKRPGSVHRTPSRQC
How it was run: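 Compounds were tested at 15 concentrations in three independent runs. Dye-loaded CHRM1-CHO cells were exposed 5 min at room temperature before stimulation by acetylcholine added at 50nM. Intracellular calcium was read kinetically on FDSS for 3 min.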

[13] = molecular target: Muscarinic acetylcholine receptor M1 (Homo sapiens) (UniProt P11229); assay: Cholinergic receptor muscarinic 1 (CHRM1) small molecule agonists, cell-based qHTS assay (AID 1963589); also: nearly all actives have a fitted effect of over 35% in size; also: potency is read from the fitted curve at half-maximal effect
How it was run: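 Kinetic fluorescence (1 s intervals) of calcium-sensitive dye in human M1 CHO cells after compound addition; cells pre-incubated 18 h at 37 C/5% CO2 and dye-loaded 1 h.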

[14] = cAMP Responsive Elements (CRE) small molecule agonists, cell-based qHTS assay (AID 1963590)
How it was run: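 Test agents in DMSO were incubated 3 h at 37 C/5% CO2 with CRE-bla HEK 293T cells seeded 18 h earlier; LiveBLAzer B/G FRET substrate was added and read after 2 h at room temperature.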

[15] = cAMP Responsive Elements (CRE) small molecule antagonists, cell-based qHTS assay (AID 1963591; active = well fitted inhibition curve with a large enough effect in the signal ratio in the repeat runs, not every such curve was filed as active; the % refers to the signal ratio)
How it was run: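 Reporter line CRE-bla HEK 293T in dialyzed-FBS DMEM; cells preincubated 18 h, treated 3 h with compound plus NKH477 (0.25 uM final); LiveBLAzer FRET, 2 h RT.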

[16] = molecular target: Beta-2 adrenergic receptor (Homo sapiens) (UniProt P07550); assay: Adrenergic beta2 receptor (ADRB2) small molecule antagonists, cell-based qHTS assay (AID 1963592); also: series mostly up to about 92 µM; nearly all actives have a fitted effect of over 50% in size
Chain of Beta-2 adrenergic receptor (Homo sapiens) (P07550 whole entry, looked up): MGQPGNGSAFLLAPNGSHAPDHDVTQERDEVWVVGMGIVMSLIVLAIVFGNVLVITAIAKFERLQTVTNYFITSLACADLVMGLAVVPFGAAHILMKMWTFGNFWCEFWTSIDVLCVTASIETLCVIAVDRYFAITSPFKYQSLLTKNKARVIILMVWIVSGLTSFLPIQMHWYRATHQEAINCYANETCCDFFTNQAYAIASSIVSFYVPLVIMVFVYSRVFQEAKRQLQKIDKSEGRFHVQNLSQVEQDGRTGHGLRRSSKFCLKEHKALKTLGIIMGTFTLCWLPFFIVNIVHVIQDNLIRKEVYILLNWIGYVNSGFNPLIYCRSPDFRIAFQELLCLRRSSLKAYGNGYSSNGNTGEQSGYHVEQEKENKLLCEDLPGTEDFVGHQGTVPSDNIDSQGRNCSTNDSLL
How it was run: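 Assay format: CHO-ADRB2 cells, 18-20hr seeding at 37C/5% CO2, then compound plus 1nM isoproterenol agonist mix for 0.5hr RT. Homogeneous time-resolved fluorescence cAMP detection after 1hr, expressed as 665/615 nm ratio.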

[17] = molecular target: Beta-2 adrenergic receptor (Homo sapiens) (UniProt P07550); assay: Adrenergic beta2 receptor (ADRB2) small molecule agonists, cell-based qHTS assay (AID 1963593);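 also: CHO cells stably overexpressing human ADRB2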
How it was run: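 CHO cells stably over-expressing ADRB2 were plated overnight at 37C, then dosed with compounds plus a stimulation mix containing 100uM IBMX and 25uM Ro-20-1724 for 0.5hr at room temperature. cAMP was measured by HTRF competition, 1hr.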

[18] = molecular target: KiSS-1 receptor (Homo sapiens) (UniProt Q969F8); assay: Human kisspeptin (KISS1R) small molecule agonists, calcium flux assay in KISS1R-HEK293 cells (AID 1920064; active = well fitted curve in the direction sought with a large enough effect in the repeat runs; an effect the other way counts as inactive or inconclusive)
Chain of KiSS-1 receptor (Homo sapiens) (Q969F8 whole entry, looked up): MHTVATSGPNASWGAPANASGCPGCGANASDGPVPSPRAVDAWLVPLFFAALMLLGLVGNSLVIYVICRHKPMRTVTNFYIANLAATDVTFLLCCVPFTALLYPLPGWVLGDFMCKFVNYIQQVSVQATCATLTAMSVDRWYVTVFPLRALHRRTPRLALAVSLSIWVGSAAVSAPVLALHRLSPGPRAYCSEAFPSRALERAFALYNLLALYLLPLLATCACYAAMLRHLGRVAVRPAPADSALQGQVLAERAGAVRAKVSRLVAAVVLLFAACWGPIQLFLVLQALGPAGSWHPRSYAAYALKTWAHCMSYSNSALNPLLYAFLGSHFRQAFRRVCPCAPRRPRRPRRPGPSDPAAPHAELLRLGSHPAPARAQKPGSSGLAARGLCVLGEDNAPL
How it was run: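 After overnight (18 h) culture at 37 C/5% CO2, human KISS1R-HEK293 cells received calcium dye for 1 h, then test compound; emission at 540 nm (excitation 480 nm) was tracked for 3 min.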

[19] = molecular target: D(2) dopamine receptor (Homo sapiens) (UniProt P14416); assay: Dopamine D2 receptor (DRD2) small molecule agonists, cell-based qHTS assay (AID 1963594); also: nearly all actives have a fitted effect of over 35% in size
Chain of D(2) dopamine receptor (Homo sapiens) (P14416 whole entry, looked up): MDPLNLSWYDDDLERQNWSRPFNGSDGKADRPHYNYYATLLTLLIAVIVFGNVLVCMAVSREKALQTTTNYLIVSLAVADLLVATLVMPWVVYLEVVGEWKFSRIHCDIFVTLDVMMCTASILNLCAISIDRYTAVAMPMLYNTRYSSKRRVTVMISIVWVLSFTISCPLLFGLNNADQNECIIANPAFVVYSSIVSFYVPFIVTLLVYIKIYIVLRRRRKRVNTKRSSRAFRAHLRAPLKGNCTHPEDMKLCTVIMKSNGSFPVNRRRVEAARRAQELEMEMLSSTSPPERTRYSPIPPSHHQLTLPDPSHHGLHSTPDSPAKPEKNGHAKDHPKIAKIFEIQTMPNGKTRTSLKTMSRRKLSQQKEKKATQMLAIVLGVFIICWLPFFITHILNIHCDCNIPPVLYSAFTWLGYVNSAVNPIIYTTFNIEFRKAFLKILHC
How it was run: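 HEK293 cells stably expressing DRD2 were cultured 24 h at 37 C, then given Ro20-1724 (0.1 mM final) and compounds for 10 min at room temperature. NKH477 (200nM) was then added for 30 min. cAMP was read by HTRF.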

[20] = molecular target: D(2) dopamine receptor (Homo sapiens) (UniProt P14416); assay: Dopamine D2 receptor (DRD2) small molecule antagonists, cell-based qHTS assay (AID 1963595; active = well fitted inhibition curve with a large enough effect in the signal ratio in the repeat runs, with a control signal flat; the % refers to the signal ratio)
How it was run: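 Human DRD2 antagonist qHTS measuring cAMP by HTRF. The cells are exposed to compound for 10 min, then to NKH477 (200 nM) and quinpirole (12 nM) for 30 min at RT, with Ro20-1724 (0.1 mM) present throughout.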

SMILES | Potency [1] | Potency [2] | Potency [3] | Potency [4] | Potency [5] | Potency [6] | Potency [7] | Potency [8] | Potency [9] | Potency [10] | Potency [11] | Potency [12] | Potency [13] | Potency [14] | Potency [15] | Potency [16] | Potency [17] | Potency [18] | Potency [19] | Potency [20]
CCCC(C)C(O)CC (configuration not stated) | inactive | inactive | inactive | inactive | inactive | inactive | inactive | inactive | inactive | inactive | inactive | inactive | inactive | inactive | inactive | inactive | inactive | – | – | –
CC(C)(C)c1cc(Cc2cc(C(C)(C)C)c(O)c(C(C)(C)C)c2)cc(C(C)(C)C)c1O | inactive | inactive | inactive | – | – | inactive | inactive | inactive | – | inactive | inactive | inactive | inactive | inactive | inactive | inactive | – | inactive | inactive | inactive
Cc1oncc1C(=O)Nc1ccc(C(F)(F)F)cc1 | inactive | 27.3 µM (active) and inactive | inactive | inactive | inactive | 20.4 µM (active) and inactive | 20.4 µM (active) | inactive | – | – | – | – | – | – | inactive | inactive | – | – | inactive | inactive
CC(=O)OCc1ccco1 | inactive | inactive | inactive | – | – | inactive | inactive | inactive | – | inactive | inactive | inactive | inactive | inactive | inactive | inactive | – | inactive | inactive | inactive
COC(=O)c1cc(Cl)ccc1OC | inactive | inactive | – | inactive | inactive | inactive | inactive | inactive | inactive | inactive | inactive | inactive | inactive | inactive | inactive | inactive | inactive | inactive | inactive | inactive
CCN(CC)c1ccc2c(C)cc(=O)oc2c1 | inactive | inactive | inactive | – | – | inactive | inactive | inactive | 25.9 µM (active) and 32.4 µM (active) | inactive | inactive | inactive | inactive | – | – | inactive | inactive | inactive | inactive | inactive
CCc1cnc(C(=O)O)c(C(=O)O)c1 | inactive | inactive | inactive | inactive | – | inactive | inactive | inactive | inactive | inactive | inactive | – | inactive | inactive | inactive | inactive | inactive | inactive | – | inactive
Cn1cnc([N+](=O)[O-])c1Sc1ncnc2nc[nH]c12 | inactive | 27.1 µM (active) and inactive | – | inactive | inactive | inactive | inactive | inactive | – | – | – | – | – | inactive | inactive | inactive | – | inactive | inactive | inactive
C/C=C/C(=O)O | inactive | inactive | inactive | – | – | inactive | inactive | – | – | inactive | inactive | inactive | 93.3 nM (active) and inactive | inactive | inactive | inactive | – | inactive | inactive | inactive
N[C@@H](Cc1c[nH]c2ccccc12)C(=O)O | inactive | inactive | inactive | – | – | inactive | – | inactive | – | inactive | 34.7 µM (active) and inactive | inactive | inactive | inactive | inactive | inactive | inactive | inactive | inactive | inactive
C[N+](C)(CCOc1ccccc1)Cc1cccs1 | inactive | inactive | inactive | inactive | inactive | inactive | inactive | inactive | inactive | inactive | inactive | inactive | inactive | inactive | inactive | inactive | inactive | – | inactive | inactive
CCOC(/C=C(\C)CCC=C(C)C)OCC | inactive | inactive | inactive | inactive | – | inactive | – | inactive | inactive | inactive | inactive | inactive | inactive | inactive | inactive | inactive | inactive | inactive | inactive | inactive
CC(=O)OCCC1CCCCC1 | inactive | inactive | inactive | inactive | inactive | inactive | inactive | inactive | inactive | inactive | inactive | inactive | inactive | inactive | inactive | inactive | – | – | inactive | inactive
CO[Si](CCCNCCN)(OC)OC | inactive | inactive | inactive | – | – | inactive | inactive | – | – | inactive | inactive | – | – | inactive | inactive | inactive | inactive | inactive | inactive | –
CC12CC3CC(C)(C1)CC(N)(C3)C2 | inactive | inactive | inactive | – | inactive | inactive | inactive | inactive | inactive | inactive | – | inactive | inactive | inactive | inactive | inactive | inactive | inactive | – | inactive

Reference: PubChem BioAssay (Tox21)
